These results are taken from PubChem BioAssay AID504332 (National Center for Advancing Translational Sciences (NCATS), 2011).

Screen size: about 350,000 compounds; about 31,000 (8.9%) were called active. Not shown: some 15% with an inconclusive outcome. The sample holds actives, similar compounds and a random draw of the others, so the mix is not that of the screen. Calls follow the shape of the dose curve; as a rule, active = well fitted inhibition curve with a large enough effect; inconclusive = small, poorly fitted or top-dose-only effect; inactive = no such curve, though single readings can be large or run the other way.
% is scaled to controls: 0 for no effect and ±100 for the full control effect; potency is read from the fitted curve at half-maximal effect.

Histone-lysine N-methyltransferase EHMT2 (Homo sapiens), sequence (Q96KQ7 913-1193 limits assumed): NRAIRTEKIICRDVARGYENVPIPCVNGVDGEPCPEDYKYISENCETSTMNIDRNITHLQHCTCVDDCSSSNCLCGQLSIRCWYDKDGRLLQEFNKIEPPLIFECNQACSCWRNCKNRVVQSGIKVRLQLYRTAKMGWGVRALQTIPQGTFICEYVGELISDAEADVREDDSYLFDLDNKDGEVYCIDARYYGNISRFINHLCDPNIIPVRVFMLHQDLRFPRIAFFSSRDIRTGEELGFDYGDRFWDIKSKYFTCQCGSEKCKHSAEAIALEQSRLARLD

The experiment addresses Histone-lysine N-methyltransferase EHMT2 (Homo sapiens) (UniProt Q96KQ7). The experiment is described as follows: qHTS Assay for Inhibitors of Histone Lysine Methyltransferase G9a. Also: nearly all actives have a fitted effect of over 75% in size. The conditions noted are these: G9a H3K9 monomethylation, AlphaScreen, 2 h; series mostly up to 59 µM; activity, negative = inhibition: at the top concentration. In outline:
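AlphaScreen detection with an anti-monomethyl H3K9 antibody quantified product after a 2 h room-temperature reaction containing 500 nM biotinylated H3K9 peptide, 20 µM SAM and 20 nM enzyme, which had been preincubated 15 min with compound.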
With `CCCn1nc(C(=O)OCc2nc(N)nc(Nc3ccccc3C)n2)c2ccccc2c1=O`, the activity, negative = inhibition was -4.37% [at 12.7 µM] (inactive).

In the case of `COc1ccccc1C(=O)N1CCN=C1SCc1cccnc1`, the “activity, negative = inhibition” value was 4.75% [at 12.7 µM] (inactive).

On to `S=c1[nH]nc(-c2ccccc2)n1/N=C/c1c[nH]c2ccccc12`, for which the Potency was 1.58 µM (active).

In the case of `Cc1cc(C)c(CN2CCN(C(=O)Cn3ccc(NC(=O)OCc4ccccc4)nc3=O)CC2)c(C)c1`, the “activity, negative = inhibition” value is -47.4% [at 0.501 µM] (inactive).

For `COc1ccc(F)cc1S(=O)(=O)Nc1ccc2c(c1)OCO2`, the “activity, negative = inhibition” value is 26.9% (inactive).

For the molecule `N#Cc1ccccc1CN1C(=O)S/C(=C/c2cccn2-c2cccc(C(=O)O)c2)C1=O`, the Potency was 44.7 µM (active).

As for `O=C(Nc1ccc2oc(-c3ccc(O)c(Br)c3)nc2c1)c1cc2ccccc2o1`, the “activity, negative = inhibition” value is 3.9% (inactive).

In the case of `COc1cc(OC)c(OC)cc1/C=C/c1nc2ccccc2c(=O)n1-c1ccc(Br)c(C)c1`, the “activity, negative = inhibition” value was -42.8% (inactive).

Consider `CCOC(=O)c1c(NC(=O)c2cc(-c3ccc(Cl)cc3)on2)sc2c1CCCC2`, for which the Potency is 6.31 µM (active).

On to `CCCc1ccc(OCC(=O)NNC(=S)NC(=O)c2ccco2)cc1`, for which the Potency is 2.24 µM (active).

In the case of `COc1ccc2c3c(c(=O)oc2c1)C1O[C@](CCCCN2C(=O)c4ccccc4C2=O)(Cc2c1ccc1ccccc21)O3`, the activity, negative = inhibition is -1.18% [at 2.33 µM] (inactive).

Consider `COc1ccc(S(=O)(=O)n2nc(C)c(S(=O)(=O)N3CCOCC3)c2C)cc1`, for which the Potency is 79.4 µM (active).

Regarding `CCN1CCN(CCCNC(=O)c2ccc3c(c2)sc2nc(-c4ccc(OC)cc4)cn23)CC1`, the “activity, negative = inhibition” value is -7.7% (inactive).

For the molecule `CC(=O)Nc1nc(C)c(-c2csc(Nc3ccc(S(N)(=O)=O)cc3)n2)s1`, the “activity, negative = inhibition” value was -39% [at 102 µM] (inactive).

Consider `C=C1c2cc(CC)ccc2NC(=O)N1c1ccc(C)cc1`, for which the Potency is 11.2 µM (active).

With `COc1ccc(C(=O)COC(=O)CCCC(=O)Nc2cc(C(F)(F)F)ccc2Cl)cc1`, the “activity, negative = inhibition” value was 2.92% (inactive).

In the case of `O=C(NCC(=O)N(CC1CCCO1)C(C(=O)NC1CCCCC1)c1ccccc1)c1ccco1` (stereo not drawn), the “activity, negative = inhibition” value is 10.7% [at 102 µM] (inactive).

For `COc1ccccc1-n1c(-c2cc(-c3ccco3)[nH]n2)n[nH]c1=S`, the Potency is 2.82 µM (active).

`O=C(c1ccncc1)N1CCN(c2ccc3ccccc3n2)CC1`: the “activity, negative = inhibition” value was 25% [at 12.7 µM] (inactive).

As for `CC(=O)Oc1ccc(N(C(C)=O)S(=O)(=O)c2ccc3ccccc3c2)cc1Br`, the activity, negative = inhibition was -1.32% [at 102 µM] (inactive).

With `CCOC(=O)c1ccc(NC(=O)Cc2cccs2)cc1`, the activity, negative = inhibition was 23% [at 102 µM] (inactive).

As for `CCOC(=O)CNC(=O)c1nn(-c2cccc(OC)c2)c(=O)c2ccccc12`, the “activity, negative = inhibition” value is -38.4% (inactive).

For the molecule `COc1ccc(C2NC(=O)c3ccccc3N2)cc1` (stereo not drawn), the “activity, negative = inhibition” value was 2.64% [at 102 µM] (inactive).

For the molecule `CC(C)N(C(=O)CSc1nnc(NC2CC2)s1)c1ccccc1`, the activity, negative = inhibition is -6.53% [at 0.501 µM] (inactive).

As to `Cc1ccccc1NC(=O)Cc1nc(COC(=O)c2ccc(C(F)(F)F)cc2)cs1`, the activity, negative = inhibition is 5.04% [at 12.7 µM] (inactive).

For the molecule `COc1ccccc1S(=O)(=O)NCc1ccc(C(=O)N(C)Cc2ccc(F)cc2)cc1`, the activity, negative = inhibition was 6.01% [at 2.33 µM] (inactive).

On to `O=C(CN1CCN(Cc2ccccc2)CC1)Nc1ccc(F)c(F)c1`, for which the Potency is 7.08 µM (active).

On to `CCOC(=O)Cc1csc(NC(=O)CSc2nnc(-c3cccnc3)n2Cc2ccco2)n1`, for which the “activity, negative = inhibition” value was -47.7% (inactive).

As for `CCc1cccc(C)c1NC(=O)COC(=O)CNC(=O)c1cccs1`, the “activity, negative = inhibition” value is -30.4% [at 102 µM] (inactive).

Regarding `COc1ccc(/C=N/NS(=O)(=O)c2ccc(NC(C)=O)cc2)cc1`, the activity, negative = inhibition was 0.351% [at 102 µM] (inactive).

Take `Cc1ccc(Cn2c(=O)n(-c3ccc(C)cc3)c(=O)c3c2c2cc(C)ccc2n3C)cc1`: the “activity, negative = inhibition” value is -5.57% (inactive).

For `NC(=O)C1CCN(C(=O)c2cn(-c3ccccc3)nc2-c2cccnc2)CC1`, the “activity, negative = inhibition” value was 1.41% [at 102 µM] (inactive).

Turning to `CCOC(=O)N1CCN(CC(=O)Nc2cc(C)nn2-c2nc3ccccc3s2)CC1`, the “activity, negative = inhibition” value is -49% [at 102 µM] (inactive).

For the molecule `CCCN1CCN(CCCNC(=O)Cn2nc(CC)n3c(cc4occc43)c2=O)CC1`, the “activity, negative = inhibition” value was 2.34% (inactive).

Consider `Cc1ccccc1S(=O)(=O)N1[C@@H](c2cccc(Cl)c2)C(C(=O)O)=CC[C@H]1c1ccc(Cl)cc1`, for which the “activity, negative = inhibition” value was -5.32% [at 2.33 µM] (inactive).

As for `COc1cc(C2/C(=C(\O)c3ccc4c(c3)CC(C)O4)C(=O)C(=O)N2c2nnc(C)s2)cc(OC)c1OC` (stereo not drawn), the Potency is 44.7 µM (active).

As to `COc1ccc(NS(=O)(=O)c2cccc(C(=O)NCCc3ccc(S(N)(=O)=O)cc3)c2)cc1`, the “activity, negative = inhibition” value was 9.68% [at 12.7 µM] (inactive).

For `CC1CN(C(=O)N2CCC(C(=O)NCc3ccco3)CC2)c2cc(Cl)ccc2O1` (stereo not drawn), the “activity, negative = inhibition” value was -27.9% (inactive).

With `Cc1cc(/C=C2/C(=N)N3C(=NC2=O)SN=C3S(C)(=O)=O)c(C)n1-c1ccccc1`, the Potency is 35.5 µM (active).

For the molecule `c1cncc(-c2nc(N3CCNCC3)c3ccccc3n2)c1`, the “activity, negative = inhibition” value is 8.14% [at 0.501 µM] (inactive).

`CC(C)n1ncc2c(C(=O)Nc3ccc(CC#N)cc3)cc(C3CC3)nc21`: the activity, negative = inhibition was 10% [at 2.33 µM] (inactive).

Take `Cc1cccc(NC(=O)c2ccc3nsnc3c2)c1C`: the activity, negative = inhibition is 2.23% [at 102 µM] (inactive).

For the molecule `COc1cc(C(=O)Nc2ccc(OCc3cc(=O)n4ccc(C)cc4n3)cc2)cc(OC)c1OC`, the “activity, negative = inhibition” value was 0.891% (inactive).

For `CC1Cc2cc(/C(O)=C3\C(=O)C(=O)N(CCN4CCOCC4)C3c3ccccc3F)ccc2O1` (stereo not drawn), the “activity, negative = inhibition” value is 10% (inactive).

`CC(=O)c1ccc2c(c1)c1ccccc1n2CC(C)C`: the activity, negative = inhibition was 85.8% [at 102 µM] (inactive).

For the molecule `Cc1oc2ccc(O)c(CN3CCC(C)CC3)c2c1C(=O)Nc1ccccc1`, the “activity, negative = inhibition” value was -28.5% (inactive).

Take `Cc1cc2oc(C(=O)N(Cc3ccc(Cl)cc3)Cc3ccco3)c(C)c2cc1Cl`: the “activity, negative = inhibition” value was 3.31% (inactive).

As for `Cc1ccc(C2=NN(C(=O)CSc3nc(N)cc(N)n3)C(c3ccco3)C2)cc1` (stereo not drawn), the Potency is 50.1 µM (active).
